In PubChem BioAssay:
Activity calls are given as the source filed them.

Columns and labels:
[1] = binders of probe aFSTL3 on microarray, primary screen, stem cell growth factor project, biochemical, small-molecule microarray, fluorescence 635/667 (AID 1064); conditions: higher = more signal;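 note: measures binding of the biotinylated anti-FSTL3 antibody to printed compounds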
[2] = binders from COS7 lysate, DM2A8 probe, primary screen, torsin A project, cell lysate, small-molecule microarray, fluorescence 635/667 (AID 1065); conditions: higher = more signal, COS7 lysate expressing mutant human TOR1A
[3] = binders of probe aFGF2 on microarray, primary screen, stem cell growth factor project, biochemical, small-molecule microarray, fluorescence 635/667 (AID 1067); conditions: higher = more signal;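 note: measures binding of biotinylated aFGF2 protein to printed compounds on slides; z-score merges feature fluorescence and signal-to-noise across triplicate slides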
[4] = binders of probe aFGF10 on microarray, primary screen, stem cell growth factor project, biochemical, small-molecule microarray, fluorescence 635/667 (AID 1071); conditions: higher = more signal;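 note: score merges 667 nm spot intensity and signal to noise from triplicate slides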
[5] = target: Neurogenic locus notch homolog protein 2 (Homo sapiens) (UniProt Q04721); assay: Notch2 binders on small-molecule microarrays, primary screen, biochemical, small-molecule microarray, 635 nm fluorescence, stem cell growth factors (AID 1073); conditions: Notch2 binding, higher = more signal
[6] = target: Pro-neuregulin-1, membrane-bound isoform (Homo sapiens) (UniProt Q02297); assay: NRG1 binders on small-molecule microarrays, primary screen, psychiatric disease protein project, biochemical, small-molecule microarray, fluorescence 635/667 (AID 1075); conditions: NRG1 binding, 635 nm fluorescence, higher = more signal;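 note: score combines 667 nm spot fluorescence with signal to noise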
[7] = test system: Neuregulin-1 EGF-like domain; assay: binders of neuregulin-1 EGF-like domain, primary screen, biochemical, small-molecule microarray, 635 nm fluorescence (AID 1081); conditions: small-molecule microarray binding, higher = more signal;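 note: binding of the protein to compounds printed on small-molecule microarray slides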
[8] = FRG1 promoter luciferase signal modulators, primary screen, FRG1 inhibition for FSHD, cell-based, C2C12 myotubes, firefly/Renilla luciferase, luminescence (AID 1084); conditions: higher = more signal, called active from +8 up or from −8 down
[9] = binders of probe aFST on microarray, primary screen, stem cell growth factor project, biochemical, small-molecule microarray, fluorescence 635/667 (AID 1086); conditions: higher = more signal;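 note: score merges 667 nm fluorescence with signal-to-noise of each printed compound spot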
[10] = binders of probe aHhip on microarray, primary screen, stem cell growth factor project, biochemical, small-molecule microarray, fluorescence 635/667 (AID 1087); conditions: higher = more signal;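 note: score merges spot fluorescence at 667nm with spot signal to noise ratio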

Chain of Pro-neuregulin-1, membrane-bound isoform (Homo sapiens) (Q02297 whole entry, looked up, the tested form may be a part, canonical isoform): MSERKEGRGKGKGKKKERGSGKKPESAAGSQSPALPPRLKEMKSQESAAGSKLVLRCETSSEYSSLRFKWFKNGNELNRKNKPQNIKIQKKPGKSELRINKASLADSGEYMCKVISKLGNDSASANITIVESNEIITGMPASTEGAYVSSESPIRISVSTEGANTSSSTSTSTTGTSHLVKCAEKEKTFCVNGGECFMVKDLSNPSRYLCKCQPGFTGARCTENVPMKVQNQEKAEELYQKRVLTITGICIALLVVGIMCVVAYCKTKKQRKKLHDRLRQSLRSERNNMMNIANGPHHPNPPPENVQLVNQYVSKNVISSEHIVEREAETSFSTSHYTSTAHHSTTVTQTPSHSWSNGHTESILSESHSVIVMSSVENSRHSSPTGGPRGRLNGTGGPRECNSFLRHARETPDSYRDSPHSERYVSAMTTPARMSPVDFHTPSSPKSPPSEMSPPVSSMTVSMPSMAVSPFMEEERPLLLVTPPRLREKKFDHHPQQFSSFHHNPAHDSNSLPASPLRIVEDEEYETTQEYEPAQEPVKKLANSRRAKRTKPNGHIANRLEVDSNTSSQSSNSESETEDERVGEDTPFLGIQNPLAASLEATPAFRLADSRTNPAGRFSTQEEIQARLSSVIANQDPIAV
Chain of Neurogenic locus notch homolog protein 2 (Homo sapiens) (Q04721 whole entry, looked up, canonical isoform): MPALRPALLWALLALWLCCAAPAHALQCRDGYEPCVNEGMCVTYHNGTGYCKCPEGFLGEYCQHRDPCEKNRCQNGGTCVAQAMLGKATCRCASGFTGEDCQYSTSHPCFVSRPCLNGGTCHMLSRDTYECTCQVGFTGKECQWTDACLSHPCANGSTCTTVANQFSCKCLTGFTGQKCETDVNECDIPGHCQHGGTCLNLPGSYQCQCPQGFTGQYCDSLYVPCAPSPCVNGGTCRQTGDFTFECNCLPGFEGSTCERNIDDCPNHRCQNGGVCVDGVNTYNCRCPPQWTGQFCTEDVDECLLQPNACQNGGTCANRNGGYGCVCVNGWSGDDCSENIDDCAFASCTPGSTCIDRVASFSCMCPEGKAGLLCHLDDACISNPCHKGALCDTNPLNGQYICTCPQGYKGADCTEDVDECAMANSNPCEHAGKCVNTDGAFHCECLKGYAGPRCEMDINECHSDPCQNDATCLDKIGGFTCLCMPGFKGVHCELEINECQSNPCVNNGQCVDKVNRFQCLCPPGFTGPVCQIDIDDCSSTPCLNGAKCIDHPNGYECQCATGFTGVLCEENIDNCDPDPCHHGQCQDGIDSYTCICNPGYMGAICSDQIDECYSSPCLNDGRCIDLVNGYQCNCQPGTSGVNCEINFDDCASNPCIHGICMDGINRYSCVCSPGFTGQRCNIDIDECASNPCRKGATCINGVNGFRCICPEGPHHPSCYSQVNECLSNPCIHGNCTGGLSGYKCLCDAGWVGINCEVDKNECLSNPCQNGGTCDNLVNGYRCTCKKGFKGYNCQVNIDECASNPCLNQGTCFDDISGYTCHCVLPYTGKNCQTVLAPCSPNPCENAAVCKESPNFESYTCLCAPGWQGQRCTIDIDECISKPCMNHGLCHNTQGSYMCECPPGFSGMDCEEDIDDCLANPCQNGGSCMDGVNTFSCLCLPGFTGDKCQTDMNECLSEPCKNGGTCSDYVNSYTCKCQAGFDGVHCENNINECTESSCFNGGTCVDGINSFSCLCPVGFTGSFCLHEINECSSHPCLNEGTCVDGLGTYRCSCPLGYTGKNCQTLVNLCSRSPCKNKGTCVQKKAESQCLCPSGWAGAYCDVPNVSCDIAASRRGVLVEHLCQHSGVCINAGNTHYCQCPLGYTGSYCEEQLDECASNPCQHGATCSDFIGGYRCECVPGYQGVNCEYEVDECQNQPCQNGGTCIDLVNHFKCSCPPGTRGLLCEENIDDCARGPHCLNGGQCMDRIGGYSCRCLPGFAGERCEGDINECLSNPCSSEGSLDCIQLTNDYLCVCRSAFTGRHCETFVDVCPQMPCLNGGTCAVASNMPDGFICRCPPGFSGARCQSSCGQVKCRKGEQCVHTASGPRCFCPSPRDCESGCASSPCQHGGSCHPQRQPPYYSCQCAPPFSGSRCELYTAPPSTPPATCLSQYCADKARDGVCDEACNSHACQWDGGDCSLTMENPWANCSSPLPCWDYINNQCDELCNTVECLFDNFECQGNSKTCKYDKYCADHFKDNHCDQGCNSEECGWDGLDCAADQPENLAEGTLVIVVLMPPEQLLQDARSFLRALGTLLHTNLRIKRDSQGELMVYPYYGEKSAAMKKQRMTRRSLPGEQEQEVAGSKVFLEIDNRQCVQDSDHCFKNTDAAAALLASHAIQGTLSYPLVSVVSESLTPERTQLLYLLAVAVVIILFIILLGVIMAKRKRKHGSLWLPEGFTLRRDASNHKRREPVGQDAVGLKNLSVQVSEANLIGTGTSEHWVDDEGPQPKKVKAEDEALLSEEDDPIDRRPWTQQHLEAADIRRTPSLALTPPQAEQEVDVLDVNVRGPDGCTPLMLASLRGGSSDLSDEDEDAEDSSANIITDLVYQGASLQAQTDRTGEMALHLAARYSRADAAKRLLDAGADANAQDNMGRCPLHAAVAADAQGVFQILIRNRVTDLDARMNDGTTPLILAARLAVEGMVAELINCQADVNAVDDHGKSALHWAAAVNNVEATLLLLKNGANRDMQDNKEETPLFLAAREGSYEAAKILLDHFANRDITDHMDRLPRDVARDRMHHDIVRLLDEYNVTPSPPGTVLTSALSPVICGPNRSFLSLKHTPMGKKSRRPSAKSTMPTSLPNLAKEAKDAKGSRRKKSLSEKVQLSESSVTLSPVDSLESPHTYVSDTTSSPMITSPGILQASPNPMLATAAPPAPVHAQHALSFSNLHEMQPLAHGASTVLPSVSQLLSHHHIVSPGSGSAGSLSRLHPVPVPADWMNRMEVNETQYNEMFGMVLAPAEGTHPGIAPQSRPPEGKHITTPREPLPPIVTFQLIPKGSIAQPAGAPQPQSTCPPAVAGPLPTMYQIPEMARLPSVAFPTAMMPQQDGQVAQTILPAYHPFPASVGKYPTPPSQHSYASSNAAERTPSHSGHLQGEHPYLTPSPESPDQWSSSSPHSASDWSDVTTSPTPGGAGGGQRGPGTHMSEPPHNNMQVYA

Row | Compound | composite z-score [1] | composite z-score [2] | composite z-score [3] | composite z-score [4] | composite z-score [5] | composite z-score [6] | composite z-score [7] | z-score [8] | composite z-score [9] | composite z-score [10]
1 | CC(=O)NCCCC[C@@H]1NC(=O)[C@@H]2C[C@H](C(=O)NCCCC[N+](C)(C)C)[C@H](c3cccc(OCCO)c3)N2C1=O | -0.239 | 1.05 | -0.126 | -0.194 | -0.525 | 0.82 | 1.13 | 0.573 (inactive) | -0.204 | -0.0645
2 | CC(C)(C)OC(=O)CC[C@]1(C(=O)O)COC(c2ccc(OCCCO)cc2)=N1 | 0.303 | 2.38 | -0.0279 | -0.011 | 0.541 | 1.98 | 1.45 | 0.394 (inactive) | 0.556 | -0.0296
3 | CC1CC/C=C\[C@H]2OC34C=CCN(Cc5ccccc5)C(=O)[C@H]3N(CCO)C(=O)[C@@H]4C2C(=O)O1 (stereo not given in full) | 0.767 | 2.2 | -0.0662 | 1.1 | -0.821 | 1.86 | 1.51 | 0.781 (inactive) | -0.253 | -0.0994
4 | O=C(N1CCOCC1)[C@@]1(CCS(=O)(=O)c2ccccc2)COC(c2ccc(OCCCO)cc2)=N1 | 0.229 | 0.281 | -0.0348 | 0.797 | -0.194 | 0.929 | 0.942 | -1.85 (inactive) | 0.54 | 0.041
5 | Cc1ccc(S[C@]2(C(=O)NCCN3CCOCC3)CC(=O)N(C3Cc4ccccc4C3)[C@@H]2c2ccc(CO)cc2)cc1 | -0.108 | 1.32 | -0.0825 | -0.168 | -0.746 | 1.72 | 1.27 | -0.611 (inactive) | 0 | -0.0994
6 | COc1ccccc1CN1C(=O)c2ccccc2[C@](Cc2ccccc2I)(C(=O)NCCN2CCOCC2)[C@@H]1c1ccc(CO)cc1 | -0.291 | 0.148 | 0.103 | 0.479 | 1.37 | 1.39 | 1.3 | -3.32 (inactive) | 1.08 | -0.189
7 | COc1ccc(C(=O)Nc2ccc(CN3C(=O)[C@]4(O[C@H](CCn5cc([C@H](O)c6ccccc6)nn5)[C@@H]([Si](C)(C)c5ccc(OC)cc5)[C@@H]4C)c4ccccc43)cc2)cc1 | 0.804 | 0.0963 | -0.172 | -0.161 | -0.284 | 0.178 | 0.923 | -0.855 (inactive) | 0.198 | -0.0994
8 | C/C=C/[C@@H](CCn1cc([C@H](O)c2ccccc2)nn1)[Si](C)(C)c1ccc(OC)cc1 | 0.683 | 1.28 | -0.0462 | -0.135 | -1.5 | 1.29 | 0.96 | -1.41 (inactive) | -1.12 | -0.236
9 | COC(=O)[C@@]1(Cc2ccc(OC)cc2)[C@H]2c3cc(C(=O)N4CCCC4)n(CCc4ccc(O)c(OC)c4)c3C[C@H]2CN1C(=O)c1ccccc1 | 0.411 | -0.336 | 0.0331 | 0.252 | 1.56 | 1.2 | 0.803 | -0.454 (inactive) | 0.603 | 0.167
10 | CC(C)[Si](C#C[Si](C(C)C)(C(C)C)C(C)C)(O[C@H](C)c1cn(Cc2cccc(Cl)c2)nn1)C(C)C | -0.333 | -0.0681 | -0.123 | 0.316 | 0.496 | 0.528 | 0.94 | -1.14 (inactive) | 0.323 | -0.0994
11 | C[C@@H]1ON(c2ccccc2)[C@H](c2ccccc2)[C@H]1C(=O)N1C(=O)OC[C@H]1Cc1ccccc1 | -0.414 | 0.464 | -0.127 | 0.464 | 0.844 | 0.243 | 0.539 | -0.114 (inactive) | 0.138 | 0.0574
12 | COc1ccc(C(=O)Nc2ccc3c(c2)[C@]2(O[C@@H](CCO)[C@H]([Si](C)(C)c4ccc(OC)cc4)[C@H]2C)C(=O)N3Cc2ccccc2)cc1 | 0.0295 | 0.203 | -0.155 | -0.0615 | 0.0879 | 0.725 | 0.913 | -3.63 (inactive) | -0.0897 | -0.0237
13 | COc1cc2c(cc1OC)CN(C(=O)[C@@H]1[C@H]3C(=O)O[C@H](c4ccccc4)[C@H](c4ccccc4)N3[C@H](c3ccc(OCCO)cc3)[C@@]13C(=O)Nc1ccc(C#CCCO)cc13)CC2 | -0.0108 | 0.718 | 0.105 | 0.944 | 1.56 | 1.58 | 1.27 | 0.838 (inactive) | 0.0774 | 0.169
14 | COC(=O)c1ccc(OC)c(/C=C\CC(CCc2ccccc2)OC(=O)c2ccncc2)c1 (stereo not given) | 0.233 | 0.767 | -0.22 | -0.293 | -0.714 | -0.0697 | 0.0883 | -2.63 (inactive) | -0.432 | -0.146
15 | O=C1OCC=C[C@H]2OC34C=CCN(CCN5CCOCC5)C(=O)[C@H]3N(CCCCCO)C(=O)[C@@H]4[C@@H]12 (stereo not given in full) | -0.099 | 0.298 | -0.128 | -0.191 | 0.0385 | -0.0529 | 1.43 | 0.401 (inactive) | -0.452 | -0.236
16 | C[N+](C)(C)CCCC[C@@H]1NC(=O)[C@@H]2C[C@H](C(=O)O)[C@H](c3cccc(OCCO)c3)N2C1=O | 0.846 | 0.0439 | -0.179 | -0.372 | -0.821 | -0.0567 | 1.1 | -0.112 (inactive) | -0.184 | -0.245
17 | CC1=C2[C@@H](CCc3ccccc3)OB(O)C[C@@H]2[C@@H]2C(=O)C=CC(=O)[C@@H]2C1 | -0.741 | 0.654 | -0.0887 | 1.13 | 1.38 | 0.51 | 0.976 | -1.57 (inactive) | 0.32 | -0.16
18 | C=CC[C@]1(C(=O)N(C)C)N=C(c2ccc(OCCCO)cc2)O[C@H]1c1ccccc1 | 0.334 | 0.184 | 0.229 | 1.14 | 0.353 | 1.85 | 1.34 | 2.28 (inactive) | 0.463 | 0.064
19 | COCCOC(=O)N1C(=O)[C@@]2(c3cc(C#CC4(O)CCCCCC4)ccc31)[C@H](C(=O)NC[C@H](O)c1ccccc1)[C@H]1C(=O)O[C@H](c3ccccc3)[C@H](c3ccccc3)N1[C@@H]2c1ccc(OCCO)cc1 | -0.38 | -0.166 | 0 | 0.353 | 0.672 | 0.985 | 1.14 | 0.78 (inactive) | 0.409 | -0.0994
20 | CC1C=C(CCCO)C=C(C(=O)OCCS(C)(=O)=O)C(C(=O)OCCS(C)(=O)=O)=CN1Cc1cccc(OC(F)(F)F)c1 (stereo not given) | -0.228 | 0.21 | -0.0379 | 0.203 | 0.707 | 2.08 | 1.14 | 0.416 (inactive) | 0.106 | -0.0645
21 | CCOc1cc(C(O)C2C=CC3C(=O)NC(=O)C3N2Nc2ccccn2)ccc1O (stereo not given) | -0.373 | 0.123 | -0.0094 | 0.458 | 0.257 | 0.18 | 0.117 | -0.027 (inactive) | 0.0771 | -0.132
22 | CCCCC(=C=CC[C@H](O)c1cccc(OCCO)c1)C[C@H](O)COCc1ccccc1 | -0.0829 | 0.284 | -0.112 | 0.205 | -0.431 | -0.491 | 0.794 | -0.664 (inactive) | -0.11 | -0.28
